Data on eight compounds can be found in PubChem BioAssay (NCI).

The panel holds about 79,000 compounds, 15% with a hit somewhere; the sample as a whole holds those more often. Unmarked numbers belong to inactive results. The source made the active and inactive calls. Rule as the data show it: active = growth inhibition above about 70%; inactive = the rest.

This assay can be described thus: NCI Yeast Anticancer Drug Screen. Data for the rad18 strain (AID 177). The conditions noted are these: S. cerevisiae rad18 mutant growth inhibition, stronger effect = higher value. As to the method:
Growth inhibition of yeast strains with defined genetic alterations is measured as a screen for potential anti-cancer activity. Selected strains with alterations in DNA damage repair or cell cycle control were exposed to compounds and growth inhibition was measured relative to vehicle treated controls. The strain used in this assay is rad18

As for `c1ccc2c(c1)sc1nc3ccncc3nc12`, the growth inhibition (at 1.2 µM) is 0%; the growth inhibition (at 3.7 µM) was -3%; the growth inhibition (at 11.0 µM) was 1%; the growth inhibition (at 33.0 µM) was 10%; the growth inhibition (at 100.0 µM) is 22%.

Regarding `CCCCCCCCCC/C=C\C(=O)O`, the growth inhibition was 0% (at 1.2 µM); 1% (at 3.7 µM); -5% (at 11.0 µM); 19% (at 33.0 µM); 97% (active) (at 100.0 µM).

With `O=[N+]([O-])c1cccc2nc3ccccc3c(NCCCN3CCOCC3)c12`, the growth inhibition was 96% (active) (at 1.2 µM); 96% (active) (at 3.7 µM); 97% (active) (at 11.0 µM); 97% (active) (at 33.0 µM); 99% (active) (at 100.0 µM).

In the case of `O=C(c1ccc(Cl)cc1Cl)C(Cl)Cl`, the growth inhibition runs as follows: (at 1.2 µM) -30%; (at 3.7 µM) -34%; (at 11.0 µM) -1%; (at 33.0 µM) 76% (active); (at 100.0 µM) 98% (active).

Consider `COc1ccc(O)c(/C=N\Nc2ccccc2)c1`, for which the growth inhibition is -9% (at 1.2 µM); -8% (at 3.7 µM); -2% (at 11.0 µM); 14% (at 33.0 µM); 54% (at 100.0 µM).

As for `COc1ccc(Br)c(C(=O)Sc2nnnn2-c2cccc(Cl)c2)c1`, the growth inhibition is -24% (at 1.2 µM); -10% (at 3.7 µM); -8% (at 11.0 µM); 52% (at 33.0 µM); 93% (active) (at 100.0 µM).

As to `Nc1nc(Cl)c(Cl)c(Cl)n1`, the growth inhibition runs as follows: (at 1.2 µM) 1%; (at 3.7 µM) 5%; (at 11.0 µM) 19%; (at 33.0 µM) 77% (active); (at 100.0 µM) 99% (active).

Take `CCC(=O)Oc1c(Cl)cc(Cl)c2ccccc12`: the growth inhibition was -3% (at 1.2 µM); 1% (at 3.7 µM); 1% (at 11.0 µM); 5% (at 33.0 µM); 73% (active) (at 100.0 µM).
